18 compounds from PubChem BioAssay can be followed below.

A word on the inhibition: it is the drop in the measured response relative to a control, in per cent.

Unmarked numbers belong to inactive results. The rule behind the calls is not given here.

Chain of Pantothenate synthetase (Mycobacterium tuberculosis (strain ATCC 25618 / H37Rv)) (P9WIL5 whole entry, looked up): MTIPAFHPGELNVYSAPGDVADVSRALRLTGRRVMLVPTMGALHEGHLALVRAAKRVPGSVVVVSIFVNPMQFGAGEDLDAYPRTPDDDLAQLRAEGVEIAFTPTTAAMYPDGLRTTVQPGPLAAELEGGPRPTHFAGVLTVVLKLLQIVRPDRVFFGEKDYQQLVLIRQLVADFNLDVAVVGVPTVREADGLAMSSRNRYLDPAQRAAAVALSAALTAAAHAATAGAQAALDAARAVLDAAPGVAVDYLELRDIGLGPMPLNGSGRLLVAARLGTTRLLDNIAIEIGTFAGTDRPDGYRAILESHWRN

This test has as its target Pantothenate synthetase (Mycobacterium tuberculosis (strain ATCC 25618 / H37Rv)) (UniProt P9WIL5). Nature of the test: Recombinant Mtb pantothenate synthetase (PanC) inhibitors, coupled enzyme, confirmatory (AID 375).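 Note: 0% = full reaction with vehicle and 100% = no enzyme background.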 The note with it: coupled enzyme assay; at 10 µM, hits give high values.
Regarding `O=C(CN1C(=O)CSC1=O)N1CCc2ccccc2C1`, the inhibition was 3%.
For the compound `C/C(=C\c1ccco1)C1C(C#N)=C(N)OC2=C1C(=O)CC(C)(C)C2` (stereo not drawn), the inhibition was 12%.
`Cc1n[nH]c(C)c1S(=O)(=O)Nc1ccc2c(c1)OCCO2`: the inhibition is 0%.
For the compound `CCN(CC)Cc1nc2c(c(=O)[nH]1)C1(CCCCC1)Cc1ccccc1-2`, the inhibition is 3%.
Then `CCOC(=O)CC(NS(=O)(=O)c1ccc(NC(C)=O)cc1)c1ccc(OCC)cc1` (stereo not drawn), with 5%.
With `c1ccc(Oc2ccc(-n3cnnn3)cc2)cc1`, the inhibition is 3%.
As for `CC(=O)Nc1ccc(S(=O)(=O)N2CCC(NC(C)=O)(c3cccc(F)c3)CC2)cc1`, the inhibition is 0%.
Consider `COCCCNC(=O)CC1Oc2ccccc2NC1=O` (stereo not drawn), for which the inhibition was 0%.
Then `CCOC(=O)c1ccc2ncc(C(=O)OCC)c(NCCN(C)C)c2c1`, with 0%.
As for `CN1C2C=C3C(C#N)=C(N)C(C#N)(C#N)[C@@H](c4ccc(Cl)cc4)[C@@H]3C1CC2` (stereo partly drawn), the inhibition is 7%.
In the case of `O=S(CC(O)COCc1ccc(Cl)cc1)c1ccccn1` (stereo not drawn), the inhibition is 0%.
To `CN(C)CCCNC(=O)CCC1CCCCC1` belongs 6%.
In the case of `Cc1ccc2cc(C(c3nnnn3CC3CCCO3)N3CCc4ccccc4C3)c(=O)[nH]c2c1` (stereo not drawn), the inhibition was 0%.
Turning to `CCC(C(=O)OCCN(CC)CC)c1ccccc1` (stereo not drawn), the inhibition is 0%.
`O=C(Nc1nc(-c2ccccn2)cs1)C1CC1`: the inhibition is 0%.
To `O=c1cc(-c2ccco2)oc2ccc(Cl)cc12` belongs 1%; to `CC(C)c1nnc(NC(=O)c2cnccn2)s1`, 0%.
In the case of `O=C(CN(Cc1ccc2c(c1)OCO2)C(=O)CNS(=O)(=O)c1ccccc1)NCc1ccco1`, the inhibition is 0%.
